Screens (PubChem)
Compounds with a hit are over-represented: about 22% of the library has one in this group of screens.
cytoskel mod: alters cytoskeleton assembly in HUVEC cells; 91,000 compounds, 0.18% hits; inhibition, % at 2 µM; HUVEC TNFa F-actin phalloidin imaging, high content;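 active = inhibition above the batch mean plus 3 SD and confirmed as a hit by visual image inspection, cut at about 30% in these data, passing the limit was not always enough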
CYP2C9 inhib: blocks human cytochrome P450 2C9. P11712. CYP2C9 Supersomes, luciferin-H conversion, luminescence. inhibition, % at 5 µM. 96,000 compounds, 20% hits;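 active = blocking of liver enzyme CYP2C9 beyond about 50% at 5 µM, limit read from the data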
Target sequence (P11712 whole entry, looked up): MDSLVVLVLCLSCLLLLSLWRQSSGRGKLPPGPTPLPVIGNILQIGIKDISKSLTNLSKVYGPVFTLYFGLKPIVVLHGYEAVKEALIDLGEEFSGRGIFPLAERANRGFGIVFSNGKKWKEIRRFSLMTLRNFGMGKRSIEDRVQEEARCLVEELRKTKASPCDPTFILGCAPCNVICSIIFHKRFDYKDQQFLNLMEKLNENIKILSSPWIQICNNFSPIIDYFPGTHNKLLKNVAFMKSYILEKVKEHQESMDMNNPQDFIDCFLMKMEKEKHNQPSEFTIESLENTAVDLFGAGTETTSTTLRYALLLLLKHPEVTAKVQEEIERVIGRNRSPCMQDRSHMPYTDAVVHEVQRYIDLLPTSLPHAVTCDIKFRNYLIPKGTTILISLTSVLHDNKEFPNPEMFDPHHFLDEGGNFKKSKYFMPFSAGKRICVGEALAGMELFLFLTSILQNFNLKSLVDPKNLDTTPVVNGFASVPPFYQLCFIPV
CYP2C9 activ: increases human cytochrome P450 2C9 activity; P11712; recombinant CYP2C9, luciferin-H conversion, luminescence; hits give high values; factor 1 = untreated enzyme, 0 = blocked; activation factor at 5 µM; 96,000 compounds, 1.4% hits; AID 1024;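 active = activation factor of 2 or more for CYP2C9 at a 5 µM dose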;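 also: 0 = sulfaphenazole-blocked wells and 1 = vehicle-only wells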
CYP2C19 inh: inhibitors of human CYP2C19; inhibition, % at 5 µM; P33261; 96,000 compounds, 21% hits; CYP2C19 Supersomes, luciferin-H EGE luminescence, 30 min;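 active = CYP2C19 inhibition above a set limit at 5 µM in the primary screen, cut at about 50% in these data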;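 also: plate controls were negative control wells for no effect and 2.5 mM tranylcypromine positive control for full effect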
CYP2C19 act: cytochrome P450 2C19 (human) activation; 96,000 tested, under 10 active; P33261; recombinant CYP2C19, luciferin-H EGE luminescence; hits give high values; 0 = fully inhibited enzyme, 1 = untreated enzyme; AID 1025; activation factor at 5 µM;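 active = activation factor of at least 2 at 5 µM in the primary screen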;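 also: 0 = wells with 2.5 mM tranylcypromine and 1 = vehicle-only wells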
E-sel TNF inh: blocks E-selectin expression induced by TNF alpha; HUVEC TNFa-induced E-selectin immunofluorescence, high content; inhibition, % at 2 µM; 120,000 compounds, 0.71% hits;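 active = inhibition above the batch mean plus 3 SD, and confirmed as a hit on visual image review, cut at about 43% in these data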;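 also: 0% = TNF-stimulated DMSO wells and 100% = unstimulated control wells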
The depositor's hits bear a star; . = not tested or not shown.

SMILES | cytoskel mod | CYP2C9 inhib | CYP2C9 activ | CYP2C19 inh | CYP2C19 act | E-sel TNF inh
Cc1cccc(S(=O)(=O)N(CC(=O)Nc2ccccc2C)Cc2ccco2)c1 | 3 | 53* | 0.5 | 43 | 0.6 | 22
CN(C)c1nc(C=C(C#N)C#N)c(Cl)n1-c1ccc(F)cc1 | . | . | . | . | . | 87*
CC[C@H](C)[C@H](NC(N)=O)C(=O)NCCc1ccc(Cl)cc1Cl | . | . | . | . | . | 0
N#CCSc1nc(-c2ccccc2)cs1 | 2 | -51 | 1.5 | 56* | 0.4 | -6
N#CC(c1ccccc1F)(c1ncc(C(F)(F)F)cc1Cl)N1CCOCC1 (stereo not given) | 23 | 3 | 1 | 35 | 0.7 | -8
N#CC1=C(N)Oc2cc3ccccc3cc2C1c1cccnc1 (stereo not given) | -11 | 82* | 0.2 | 66* | 0.3 | 13
Cc1ccccc1NC(=O)Cn1cnc2c(oc3ccccc32)c1=O | 2 | 59* | 0.4 | 64* | 0.4 | 11
CCn1cc(S(=O)(=O)CC(=O)Nc2ccc(C)cc2)c2ccccc21 | -4 | 32 | 0.7 | 90* | 0.1 | .
CCOC(=O)/C(=N\Nc1cc(C(F)(F)F)ccc1Cl)N(CC)CC | 10 | 42 | 0.6 | 80* | 0.2 | .
Cc1cc(O)c(/C=N/Nc2cccc(Cl)c2)c(=O)o1 | 11 | 71* | 0.3 | 58* | 0.4 | -18
CCOc1c(Cl)cc(CNc2ccc(S(N)(=O)=O)cc2)cc1OC | . | . | . | . | . | 15
CN(C)c1ncccc1-c1nc2ccccc2s1 | . | . | . | . | . | -79
COc1ccc(C(=O)N2CCn3c2nc2ccccc23)cc1 | . | . | . | . | . | -3
O=C(COc1ccccc1Cl)Nc1ccc(Cl)cn1 | . | -3 | 1 | 10 | 0.9 | -11
COc1cccc(-c2cc(C(=O)Nn3cnnc3)c3ccccc3n2)c1 | . | 97* | 0 | 77* | 0.2 | -9
CCCSc1nc(C)c(-c2csc(C(C#N)=C3CCCC3)n2)cc1C#N | -4 | 28 | 0.7 | 13 | 0.9 | 62*
O=S(=O)(c1ccccc1C(F)(F)F)N1CCN(S(=O)(=O)c2ccccc2C(F)(F)F)CC1 | -2 | 46 | 0.5 | 18 | 0.8 | -10
COCC(C)NC(=O)CSc1nc(-c2ccccc2)c(-c2ccccc2)o1 (stereo not given) | -3 | 50 | 0.5 | 59* | 0.4 | -5
CN(C)S(=O)(=O)c1ccc(-c2cn3ccccc3n2)cc1 | . | 54* | 0.5 | 12 | 0.9 | -3
COC(=O)c1ccccc1NC1=C/C(=N\S(=O)(=O)c2cccs2)c2ccccc2C1=O | -2 | 83* | 0.2 | 67* | 0.3 | 22
O=C(NCc1ccncc1)Nc1ccc(Cl)cc1Cl | -8 | 83* | 0.2 | 90* | 0.1 | 9
CCNC(=O)C1CCCN1S(=O)(=O)c1ccc(OC)cc1 (stereo not given) | -7 | -50 | 1.5 | -9 | 1.1 | 10
COCCn1c(N)c(C(=O)NS(=O)(=O)c2ccc(C)cc2)c(=O)[nH]c1=O | . | . | . | . | . | 21
COc1ccc(S(=O)(=O)N2CCN(CC(=O)Nc3ccc(C)c(F)c3)CC2)cc1 | 13 | -18 | 1.2 | 82* | 0.2 | 16
CCOC(=O)c1c(N)sc2c(OC)c(Br)ccc12 | 6 | 63* | 0.4 | 2 | 1 | .
SMILES | cytoskel mod | CYP2C9 inhib | CYP2C9 activ | CYP2C19 inh | CYP2C19 act | E-sel TNF inh
Cc1nc2cc(-c3ccccc3)nn2c(C)c1CCC(=O)NCc1ccco1 | 16 | 52* | 0.5 | 56* | 0.4 | 15
CCOC(=O)C1=NN(C(=O)c2ccc(C)cc2)C(O)(c2ccc(Cl)cc2)C1 (stereo not given) | 0 | 34 | 0.7 | 56* | 0.4 | -7
Cc1ccc(NC(=O)C2CCCN(S(=O)(=O)c3cccs3)C2)cc1 (stereo not given) | . | 30 | 0.7 | 19 | 0.8 | -27
Cc1ccccc1-c1nc2ccccc2c(=O)n1C1CCS(=O)(=O)C1 (stereo not given) | -7 | 3 | 1 | 88* | 0.1 | -19
CCc1c(C)[nH]c2nc3ccccc3n2c1=O | 21 | 48 | 0.5 | 24 | 0.8 | 11
Cc1c(C(=O)Nc2ccccc2)oc2c1C(=O)CC(C)(C)C2 | -8 | 29 | 0.7 | -1 | 1 | 20
